Drawing on PubChem BioAssay (Tox21), this text covers outcome and Potency for 25 compounds.

Where “and” joins values, the source holds several entries; their conditions need not be identical. Identical values can stand only once. Inconclusive results are not listed. Where a structure was tested more than once in an assay, its records may differ in their call. Calls of active or inactive are those of the source. Unless noted, the call rests on the fitted dose curve.

Assay [1] concerns the target Thyrotropin receptor (Homo sapiens) (UniProt P16473). The experiment in a line: qHTS assay to identify small molecule agonists of the thyroid stimulating hormone receptor (TSHR) signaling pathway (AID 1224843). Further: nearly all actives have a fitted effect of over 45% in size. In outline:
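Agonist activity read as cAMP rise via d2/cryptate HTRF competition, 1 h room-temperature detection, in HEK293 cells expressing TSHR. Fifteen-point titrations, each run in triplicate, with a 30 min room-temperature incubation beforehand.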

The nature of assay [2]: qHTS assay to identify small molecule agonists of the hypoxia (HIF-1) signaling pathway - cell viability counter screen (AID 1224844). Further: nearly all actives have a fitted effect of over 50% in size. The method in brief:
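In this counter screen, HRE-bla ME-180 cell viability after 17 hrs of compound exposure at 37C was read by CellTiter-Glo luminescence, multiplexed with the beta-lactamase reporter measurement.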
Background: In qHTS, concentration-response curves come from the screen itself.

A short description of assay [3]: qHTS assay to identify small molecule agonists of H2AX (AID 1224845; active means well fitted activation curve with a large enough effect in the signal ratio in the repeat runs, not every such curve was filed as active; the % refers to the signal ratio). In outline:
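Phospho-H2AX Ser139 measured by HTRF (ex 320 nm; em 665 and 620 nm) after 24 hr antibody incubation. Compounds, 15 concentrations, 0.76% DMSO, were applied to CHO-K1 cells for 3hr at 37C before lysis.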

Assay [4] in a line: qHTS assay to identify small molecule agonists of the hypoxia (HIF-1) signaling pathway (AID 1224846; active means well fitted activation curve with a large enough effect in the signal ratio in the repeat runs, not every such curve was filed as active; the % refers to the signal ratio). The method in brief: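 ME-180 HRE-bla reporter cells; compounds in DMSO, 17 h at 37C; read-out beta-lactamase via CCF4-AM FRET.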
Assay [5] is described as follows: qHTS assay to identify small molecule agonists of H2AX - cell viability counter screen (AID 1224847).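 Further: wild-type CHO-K1 cells; top concentration of the series differs between compounds; nearly all actives have a fitted effect of over 30% in size.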 In outline:
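After overnight plating of 1000 CHO-K1 cells per well, a 15-concentration compound series was applied for 3 hr at 37C. Luminescence from CellTiter-Glo, read following 30 min at room temperature, reflected cell viability.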

A short description of assay [6]: qHTS assay to identify small molecule antagonists of the estrogen related receptor (ERR) signaling pathway from Tox21 library (AID 1224848; active means well fitted curve in the direction sought with a large enough effect in the repeat runs; an effect the other way counts as inactive or inconclusive; further: nearly all actives have a fitted effect of over 50% in size). The method in brief:
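Luciferase luminescence (ONE-Glo, 30 min room temperature) was the read-out. Cells of the NTP-supplied ERR line, 2,000 per well, were given 6 h at 37 C before compound addition in DMSO and 18 h exposure at 37 C.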

Assay [7] is described as follows: qHTS assay to identify small molecule agonists of the estrogen related receptor (ERR) signaling pathway from Tox21 library (AID 1224849). Further: nearly all actives have a fitted effect of over 15% in size. In outline:
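Luciferase activity in ERR pathway reporter cells served as the agonist readout; exposure lasted 18 h at 37 C, with ONE-Glo detection after 30 min at room temperature.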

Assay [8] can be described thus: qHTS RealTime-Glo MT Cell Viability Assay in HepG2 cells - 24 hour (AID 1224867; active means well fitted curve in the direction sought with a large enough effect in the repeat runs; an effect the other way counts as inactive or inconclusive; further: nearly all actives have a fitted effect of over 50% in size). In outline: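 Cell number in HepG2 cultures estimated from NanoLuc luminescence generated by metabolic reduction of a prosubstrate by living cells. The homogeneous, nonlytic format allowed repeated reads at 0, 8, 16, 24, 32 and 40 h of compound exposure.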
Assay [9] in a line: qHTS RealTime-Glo MT Cell Viability Assay in HEK293 cells - 32 hour (AID 1224868; active means well fitted curve in the direction sought with a large enough effect in the repeat runs; an effect the other way counts as inactive or inconclusive; further: nearly all actives have a fitted effect of over 50% in size; further: potency means the concentration at half of the fitted maximal effect). The method in brief: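 Homogeneous bioluminescent viability format in HEK293 cells (600 cells/well). Following 5 h at 37 C/5% CO2, 23 nL compound was pintooled; the signal was measured repeatedly during 40 h incubation.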
Assay [10] is described as follows: A CellTox Green Cytotoxicity Assay to monitor cytotoxicity in HEK293 cells - 0 hour (AID 1224869; active means well fitted curve in the direction sought with a large enough effect in the repeat runs; an effect the other way counts as inactive or inconclusive; further: nearly all actives have a fitted effect of over 50% in size). In outline: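 Real-time, in one plate: 600 HEK293 cells/well with dead-cell DNA dye, pinned compound after 5 h, 37 C incubation over 40 h; viable cells give no appreciable fluorescence.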

Thyrotropin receptor (Homo sapiens), sequence (P16473 whole entry, looked up): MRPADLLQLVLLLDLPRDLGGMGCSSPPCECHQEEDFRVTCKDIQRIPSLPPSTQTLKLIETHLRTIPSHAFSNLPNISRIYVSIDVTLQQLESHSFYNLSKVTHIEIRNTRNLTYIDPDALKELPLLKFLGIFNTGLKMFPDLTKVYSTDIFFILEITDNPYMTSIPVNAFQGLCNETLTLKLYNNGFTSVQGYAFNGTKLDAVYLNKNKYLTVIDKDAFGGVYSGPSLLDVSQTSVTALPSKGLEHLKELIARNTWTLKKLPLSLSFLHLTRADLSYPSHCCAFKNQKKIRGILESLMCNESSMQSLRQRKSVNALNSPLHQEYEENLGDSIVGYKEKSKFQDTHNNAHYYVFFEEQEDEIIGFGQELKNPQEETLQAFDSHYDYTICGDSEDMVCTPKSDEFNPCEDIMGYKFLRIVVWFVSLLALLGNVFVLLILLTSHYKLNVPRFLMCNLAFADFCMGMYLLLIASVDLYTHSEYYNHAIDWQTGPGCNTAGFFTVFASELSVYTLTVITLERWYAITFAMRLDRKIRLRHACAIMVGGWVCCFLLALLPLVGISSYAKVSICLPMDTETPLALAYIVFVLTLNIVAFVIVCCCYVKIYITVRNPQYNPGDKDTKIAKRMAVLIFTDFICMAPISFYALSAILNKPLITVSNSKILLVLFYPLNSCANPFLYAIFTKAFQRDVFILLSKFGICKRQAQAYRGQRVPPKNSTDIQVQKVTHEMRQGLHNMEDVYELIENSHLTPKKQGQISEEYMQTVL

For `C=C(C)CNCC`, the call in [1], in [2], in assay [3], in assay [4], in assay [5] and in assay [6] was inactive. Besides, the call in assay [7] and in assay [10] was inactive. Further, the Potency result in assay [8] and in assay [9] was “inactive” throughout.

On to `CCCCCCO`, for which the call in [1], in assay [2], in assay [3], in [4] and in assay [5] was inactive. Moreover, the Potency result in assay [8] and in [9] was “inactive” throughout.

For `O=C1C(c2[nH]c3ccccc3c2O)=Nc2ccccc21`, the call in assay [1], in [2], in [3], in [4], in [5] and in [6] was inactive. Also, in assay [7], the call was inactive. The Potency entry in assay [8] and in assay [9] was “inactive” each time.

Regarding `CC(C)CC(=O)CC(C)CC(C)C` (centres undefined), the outcome in [1], in assay [2], in [3], in assay [4], in assay [5] and in [6] was inactive. Also, the compound was called inactive in assay [7] and in assay [10]. In addition, the Potency entry in assay [8] was “inactive”. Also, the Potency entry in assay [9] is “inactive and 17.4 µM (active)”.

For `COC(=O)c1cccnc1`, the call in assay [1], in [2], in [3], in assay [4], in assay [5] and in assay [6] was inactive. Also, the result in assay [7] and in [10] was inactive. For the same compound, the Potency entry in [8] and in assay [9] was “inactive” in each case.

As for `N#Cc1ccccc1`, the result in assay [1], in [2], in [3], in [4], in assay [5] and in assay [6] was inactive. In addition, the outcome in assay [7] was inactive. The Potency result in [9] was “inactive”.

For `NCCCCCCN`, the call in assay [1], in assay [2], in assay [3], in [4], in assay [5] and in assay [6] was inactive. In addition, in assay [7], the outcome was inactive. Moreover, in assay [9], the Potency entry is “inactive”.

On to `O=C(O)c1cc2ccccc2cc1O`, for which the outcome in [1], in assay [2], in assay [3], in assay [4], in [5] and in assay [6] was inactive. Moreover, the result in assay [7] and in assay [10] was inactive. In addition, the Potency result in assay [8] and in [9] was “inactive” each time.

In the case of `Cc1ccc2ncccc2c1`, the call in assay [1], in assay [2], in assay [3], in assay [4], in assay [5] and in assay [6] was inactive. Also, the call in [7] and in assay [10] was inactive. Also, the Potency entry in assay [9] is “inactive”.

As for `OCc1ccccc1`, the compound was called inactive in [1], in assay [2], in assay [3], in assay [4], in assay [5] and in assay [6]. In assay [7], the result was inactive. The Potency entry in [8] and in assay [9] was “inactive” throughout.

Take `CCc1ccccc1CC`: the outcome in assay [1], in [2], in [3], in assay [4], in [5] and in assay [6] was inactive. For the same compound, the compound was called inactive in assay [7] and in [10]. In addition, the Potency result in [8] and in assay [9] was “inactive” in each case.

Regarding `Cc1ccc(S(=O)(=O)N=C=O)cc1`, the compound was called inactive in assay [1], in assay [2], in assay [3], in assay [4], in assay [5] and in assay [6]. Further, in [7], the compound was classed as inactive. For the same compound, the Potency result in [8] and in assay [9] was “inactive” throughout.

Turning to `COCCCN`, the outcome in [1], in [2], in assay [3], in assay [4] and in [5] was inactive. Further, the Potency result in [8] and in assay [9] was “inactive” each time.

For `COc1ccc(OC)cc1`, the compound was called inactive in [1], in assay [2], in assay [3], in [4], in assay [5] and in [6]. For the same compound, the outcome in assay [7] and in [10] was inactive. The Potency result in [8] and in assay [9] was “inactive” each time.

On to `Cc1ccc([N+](=O)[O-])cc1S(=O)(=O)O`, for which the call in [1], in assay [2], in [3], in assay [4], in assay [5] and in assay [6] was inactive. Also, in [7], the compound was called inactive. Further, in assay [9], the Potency entry was “inactive”.

Turning to `CC(=O)OCc1ccco1`, the compound was called inactive in [1], in [2], in assay [3], in [4], in [5] and in [6]. Moreover, in [7], the compound was called inactive. Further, the Potency result in assay [9] was “inactive”.

On to `COc1ccc(N)c(C)c1`, for which the call in assay [1], in assay [2], in assay [3], in [4] and in assay [5] was inactive. In addition, the Potency entry in assay [8] and in [9] was “inactive” each time.

With `CC(=O)CCC=C(C)C`, the compound was classed as inactive in assay [1], in assay [2], in assay [3], in [4], in [5] and in assay [6]. Besides, in assay [7], the result was inactive. Moreover, the Potency entry in [8] and in [9] was “inactive” each time.

In the case of `C=CC(=O)OCCC(=O)O`, the result in assay [1], in assay [2], in assay [3], in assay [4], in [5] and in assay [6] was inactive. The result in assay [7] and in assay [10] was inactive. The Potency entry in [8] and in assay [9] was “inactive” each time.

Take `CCCCCC(=O)O`: the compound was classed as inactive in [1], in assay [2], in assay [3], in assay [4], in assay [5] and in assay [6]. Moreover, the compound was called inactive in [7] and in assay [10]. The Potency result in assay [8] and in assay [9] was “inactive” each time.

For `CC(CCl)OP(=O)(OC(C)CCl)OC(C)CCl` (centres undefined), the compound was classed as inactive in [1], in assay [2], in [3], in [4], in [5] and in assay [6]. Moreover, the compound was classed as inactive in assay [7] and in [10]. The Potency result in assay [8] and in [9] was “inactive” each time.

On to `CC(C)c1cccc(C(C)C)c1`, for which the call in assay [1], in [2], in [3], in assay [4], in [5] and in [6] was inactive. For the same compound, the outcome in assay [7] was inactive. For the same compound, the Potency entry in [9] was “inactive”.

On to `CCCCCCC=O`, for which the result in [1], in [2], in assay [3], in assay [4] and in [5] was inactive. Further, the Potency result in assay [8] and in assay [9] was “inactive” each time.

On to `CCCCCCCCCCCC(=O)OC`, for which the result in [1], in assay [2], in [3], in [4] and in [5] was inactive. In addition, the Potency result in assay [8] and in assay [9] was “inactive” throughout.

As to `CCNc1cccc(C)c1`, the compound was classed as inactive in assay [1], in assay [2], in assay [3], in assay [4], in assay [5] and in [6]. The outcome in [7] was inactive. Besides, the Potency entry in assay [8] and in assay [9] was “inactive” in each case.
